Reference: PubChem BioAssay AID1159580 (chemical genetic matrix, 2015)
Hit rate of the full screen: of about 5,500 compounds, about 2,000 (36%) were called active. About 18% were inconclusive and are not listed. Rule as the data show it: active = normalized growth mostly below about 0.91 (no sharp cut-off); inconclusive = no clear call, values can overlap the other calls; inactive = mostly above about 0.92. Some of the results follow.

Assay: chemical genetic growth profiling, strain panel (AID 1159580);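 also: tested at 20 µM; growth read once vehicle control cultures reached saturation at 30 °C; 1 = growth at the plate median or of vehicle wells; lower values mean less growth of the strain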
Settings: growth OD

Measured: normalized growth

CC(C)(C)OC(=O)N1CCC(C(N)=O)CC1
inactive: S. cerevisiae deletion strains, locus YAL013W, strain DEP1, hits give low values 0.997 | S. cerevisiae deletion strains, locus YBR229C, strain ROT2, hits give low values 1.01 | S. cerevisiae deletion strains, locus YCL061C, strain MRC1, hits give low values 1.02 | S. cerevisiae deletion strains, locus YDL101C, strain DUN1, hits give low values 1.01 | S. cerevisiae deletion strains, locus YDR150W, strain NUM1, hits give low values 1.01 | S. cerevisiae deletion strains, locus YEL061C, strain CIN8, hits give low values 1.01 | S. cerevisiae deletion strains, locus YGR078C, strain PAC10, hits give low values 1.01 | S. cerevisiae deletion strains, locus YHR030C, strain SLT2, hits give low values 1.08 | S. cerevisiae deletion strains, locus YHR087W, strain rtc3, hits give low values 1.01 | S. cerevisiae deletion strains, locus YJR043C, strain POL32, hits give low values 1.01 | S. cerevisiae deletion strains, locus YJR075W, strain HOC1, hits give low values 1.01 | S. cerevisiae deletion strains, locus YLR039C, strain RIC1, hits give low values 1.04 | S. cerevisiae deletion strains, locus YLR058C, strain SHM2 (second series), hits give low values 1.01 | S. cerevisiae deletion strains, locus YLR085C, strain ARP6, hits give low values 1.02 | S. cerevisiae deletion strains, locus YLR262C, strain YPT6, hits give low values 1.07 | S. cerevisiae deletion strains, locus YML094W, strain GIM5, hits give low values 1.03 | S. cerevisiae deletion strains, locus YMR219W, strain ESC1, hits give low values 1.01 | S. cerevisiae deletion strains, locus YMR263W, strain SAP30, hits give low values 1.02 | S. cerevisiae deletion strains, locus YMR307W, strain GAS1, hits give low values 1.04 | S. cerevisiae deletion strains, locus YNL153C, strain GIM3, hits give low values 1.01 | S. cerevisiae deletion strains, locus YNL298W, strain CLA4 (second series), hits give low values 1.03 | S. cerevisiae deletion strains, locus YNL322C, strain KRE1, hits give low values 1.02 | S. cerevisiae deletion strains, locus YNR030W, strain Alg12, hits give low values 1.03 | S. cerevisiae deletion strains, locus YPL055C, strain LGE1, hits give low values 1.01 | S. cerevisiae deletion strains, locus YPL241C, strain CIN2, hits give low values 1.03 | S. cerevisiae deletion strains, locus YPR135W, strain CTF4, hits give low values 0.974 | S. cerevisiae strains, strain wild type, hits give low values 1.02
